High-throughput results as filed in PubChem BioAssay.
A selection: hits, their analogues and other compounds. The true share with any hit is near 4.7%.
TRHR PAM: TRH receptor (human) allosteric enhancement | P34981 | TRHR cells, fluo-8 calcium fluorescence, EC20 TRH enhancement | enhancement, % at 2 µM | 360,000 tested, 0.66% active | AID 493056; in the data active = enhancement above about 30%; also: 0% is about no effect
Target sequence (P34981 whole entry, looked up): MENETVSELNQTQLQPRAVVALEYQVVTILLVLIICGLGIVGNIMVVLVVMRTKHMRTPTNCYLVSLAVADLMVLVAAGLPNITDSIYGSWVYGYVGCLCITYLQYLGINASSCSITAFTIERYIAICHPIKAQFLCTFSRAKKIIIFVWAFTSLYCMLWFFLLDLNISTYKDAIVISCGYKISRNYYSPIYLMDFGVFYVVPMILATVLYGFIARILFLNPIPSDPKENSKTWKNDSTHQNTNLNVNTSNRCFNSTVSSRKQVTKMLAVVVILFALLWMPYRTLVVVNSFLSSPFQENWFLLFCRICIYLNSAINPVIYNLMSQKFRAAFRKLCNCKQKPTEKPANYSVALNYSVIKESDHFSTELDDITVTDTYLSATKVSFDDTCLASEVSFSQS
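Enhancer read-out: after compound pinning and an initial kinetic agonist-mode read, an EC20 of TRH (10 nM final) was injected and fluo-8 calcium signal (Ex 480/Em 530) followed at 1 s/cycle for 100 cycles in TRHR-expressing cells.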
D1 agonist: agonists of human D1 dopamine receptor; HEK293 T-REx D1 cells, calcium flux, agonist mode; activation, % at 2 µM; 360,000 tested, 1% active; also: 0% is about no effect
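Tetracycline-induced HEK293 TREx D1 cells, force-coupled to calcium signalling, were dye-loaded with a no-wash calcium kit. Compound was pin-added after a 10 s baseline. Fluorescence was read kinetically at 1 cycle/s for 180 s, with calcium rises flagged as agonism.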
D1 PAM: potentiators of human D1 dopamine receptor | P21728 | HEK293 TREx D1 cells, calcium flux, dopamine EC20 potentiation | potentiation, % at 10 µM | 360,000 tested, 0.036% active | AID 504651; in the data active = potentiation above about 30%; also: 0% is about no effect
D1 antagonist: human D1 dopamine receptor antagonism; P21728; 360,000 tested, 3.2% active; activity change, negative = inhibition, % at 10 µM; HEK293 TREx D1 cells, calcium flux, dopamine EC80; hits give low values; in the data active = activity change below about -30%; also: % is scaled to controls: 0 for no effect and ±100 for the full control effect
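Calcium flux readout: force-coupled, inducible Hek293 Trex D1 line, cells induced overnight at 30 C with tetracycline, dye-loaded 30–90 min at RT. Antagonism scored against EC80 dopamine challenge given 180 s after compound.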
TRHR ag: agonists of human TRH receptor; P34981; TRHR cells, calcium flux fluo-8, FDSS agonist mode; activation, % at 2 µM; 360,000 tested, 0.18% active; also: 0% is about no effect
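Steps: seed TRHR cells overnight; add fluo-8 no-wash Ca dye, RT 30 min–1.5 h; record 10 s baseline; pin-transfer compounds; monitor fluorescence 1 cycle/s for the agonist window. Calcium increases flag candidate agonists.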
Active calls of the source: *; . = no result given; ! = not confirmed by another sample. Rule as the data show it, unless noted: active = activation above about 30%; inactive = the rest.

SMILES	TRHR PAM	D1 agonist	D1 PAM	D1 antagonist	TRHR ag
CCc1cccc2cc3c(N)c(C(=O)Nc4ccc(S(=O)(=O)N5CCCC5)cc4)sc3nc12	-3	60*	0	12	23
O=S(=O)(NCC1CCCO1)c1cccc(C(F)(F)F)c1 (stereo unspecified)	0	4	-4	-46*	0
O=[N+]([O-])c1ccc(CN2CCN(c3ccc(Cl)cc3)CC2)o1	5	5	0	-32*	0
CCOC(=O)c1[nH]c(C)c(C(=O)OCC)c1C	19	2	.	9	-1
CCc1ccccc1Nc1ncnc2ccccc12	4	7	-8	-60*	0
Clc1nssc1=Nc1ccc(Br)cc1	2	34*	-6	-11	1
O=C1COc2cc(S(=O)(=O)NCc3ccco3)c(Cl)cc2N1	-1	3	7	0	0
O=C(O)CNC(=O)CC1S/C(=N/N=C2/NC(=O)CS2)NC1=O (stereo unspecified)	-2	7	-5	-30*	2
COCCn1nnnc1C(c1cccc(C(F)(F)F)c1)N1CCOCC1 (stereo unspecified)	-6	0	-5	-42*	-1
COC(=O)c1cc(Nc2cc(C)c3ccc(O)cc3n2)cc(C(=O)OC)c1	32*	1	-2	2	1
COc1ccc(C(=O)Nc2cccc(/C(C)=N/NC(=O)c3ccc([N+](=O)[O-])cc3)c2)cc1OC	-4	0	-10	-34*	0
CC(=O)c1ccc(N2CCN(c3ncnc4c3c(-c3ccccc3)cn4-c3ccc(Cl)cc3)CC2)cc1	-1	-2	0	10	0
O=C(Nc1ccc(F)cc1)Nc1csc2c1CCCC2	-2	19	-6	-32*	1
COc1ccc(S(=O)(=O)N(CC(=O)NCCSc2ccc(C)cc2)c2ccc(C)cc2)cc1	4	56*	2	-19	3
O=C(NC1CCCN(Cc2ccc(Cl)cc2)C1)c1ccnc(Cl)c1 (stereo unspecified)	32*	-2	-1	-2	-2
Cc1cc(C(=O)NC2CCCc3c2cnn3-c2ccc(C(C)(C)C)cc2)nn1C (stereo unspecified)	2	4	5	-35*	1
COc1ccc(NC(=O)c2cccc([N+](=O)[O-])c2)cc1	12	5	-14	-20	-1
CC(NC(=O)Nc1ccc(F)cc1F)c1ccncc1 (stereo unspecified)	-4	-1	5	3	0
O=C(Cn1c(-c2cccs2)cc2cc(F)ccc21)N1CCN(c2ccccc2)CC1	1	1	-1	6	1
COc1ccc(OC)c2sc(N(Cc3cccnc3)C(=O)c3ccc(C(C)=O)cc3)nc12	12	-1	-1	.	-1
O=S(=O)(NCC1CCN(c2ccc(S(=O)(=O)N3CCOCC3)cc2)CC1)c1ccc(F)cc1	-11	4	-2	4	1
CC1(C)CC(=O)C2=C(C1)Nc1ccccc1NC2	-1	0	-5	-51*	-1
CCOC(=O)C1=C(CSc2nc(C)ccc2C#N)OC(N)=C(C#N)C1c1cccc(OC)c1OC (stereo unspecified)	-5	6	-7	-70*	2
COc1ccc(C)cc1NC(=O)C1CCCN(S(=O)(=O)c2ccc3[nH]c(=O)ccc3c2)C1 (stereo unspecified)	47*!	1	-8	-8	-1
CCCCC(=O)NC(NC(=S)N1CCOCC1)C(Cl)(Cl)Cl (stereo unspecified)	-2	5	5	-34*	0
SMILES	TRHR PAM	D1 agonist	D1 PAM	D1 antagonist	TRHR ag
OC(CCCN1CCC(O)(c2ccc(Cl)cc2)CC1)c1ccc(F)cc1 (stereo unspecified)	2	32*	-3	-37*	2
CSCCC(NS(=O)(=O)c1ccc2c(c1)OCCO2)C(=O)N(C)Cc1ccccc1F (stereo unspecified)	-1	3	4	-6	0
Cc1ccc(NC(=O)NCc2cccn2C)cc1C	2	1	-17	-16	0
Cc1ccc(CNc2ncnc3onc(C)c23)cc1	-4	21	-9	-18	-1
O=C(CC1Oc2ccccc2NC1=O)NC1CCCC1 (stereo unspecified)	-1	0	-4	-40*	1
O=C(NCC(c1ccco1)N1CCN(c2ccc(F)cc2)CC1)C1CCCCC1 (stereo unspecified)	0	0	-1	28	0
CC(NS(=O)(=O)c1ccc(Br)cc1)c1ccccc1 (stereo unspecified)	1	1	-8	-34*	0
O=S(=O)(c1ccccc1)N1CCN(C(=S)Nc2ccc(F)cc2)CC1	-1	3	-2	0	0
Cc1nc2ccc(S(=O)(=O)NC(C(=O)N3CCN(c4cccc(Cl)c4)CC3)C(C)C)cc2s1 (stereo unspecified)	4	0	1	-22	-1
CC1CCN(C(=O)CSc2nc(-c3ccc(F)cc3)cc(C(F)(F)F)n2)CC1	17	1	-1	-11	0
CSc1ccc(CN(C)C(=O)c2cc(S(=O)(=O)NCc3ccccc3)ccc2C)cc1	-4	3	-13	5	0
CCn1nc(-c2ccccc2)c(-c2ccccc2)c(C(=O)Nc2ccc(S(N)(=O)=O)cc2)c1=O	4	1	0	1	0
Cc1ccc(-n2ccnc(NCCc3ccc(S(N)(=O)=O)cc3)c2=O)cc1C	6	1	-4	-4	-1
O=S(=O)(c1cccc(F)c1)N1CCc2sccc2C1c1ccc(OC(F)(F)F)cc1 (stereo unspecified)	-3	27	-1	-41*	6
CCN1CCN(CCCNC(=O)Cn2c(-c3cccs3)cc3cc(F)ccc32)CC1	6	36*	4	-6	-1
O=C(c1ccncc1)c1ccc(NC(=O)c2cccs2)cc1	1	12	-16	-35*	0
Cn1c2cc(B(O)O)sc2c2cnn(Cc3c(F)cccc3Cl)c(=O)c21	6	11	-8	-7	3
CN=C(C)c1c(O)c2ccccc2oc1=O	-5	2	-1	3	0
[O-][n+]1c2c(c3c4non(O)c4ccc31)CCCC2	-11	21	-4	-31*	3
Cc1ccc(C)c2[nH]c(=O)c(CN(CCN3CCCC3)C(=O)Nc3ccc(F)cc3)cc12	2	2	-8	-36*	-1
CC(OC(=O)c1cc(Br)ccc1O)C(=O)NC1(C#N)CCCCC1 (stereo unspecified)	-1	36*	-7	-13	3
